Laboratory results published in PubChem BioAssay (EPA / NIEHS).
Several values for one entry are separate records, joined by “and”; a condition that tells them apart may be missing. Identical values can stand only once. Some compounds were tested as several samples or in several runs, with calls that do not always agree. Activity calls are given as the source filed them. Rule for the calls: active = hit-call score of the fitted dose curve at least 0.9, where 1 is the maximum; inactive = score below 0.9.

What follows are compounds tested on Tumor necrosis factor (Homo sapiens) (UniProt P01375) (assay: BSK_LPS_TNFa: BioMAP Diversity Plus: LPS Assay for Tumour Necrosis Factor alpha (TNFa) Biomarker Activity (AID 2283085)). Conditions: primary human HUVEC with PBMC; actives raise or lower the signal.
Chain of Tumor necrosis factor (Homo sapiens) (P01375 whole entry, looked up): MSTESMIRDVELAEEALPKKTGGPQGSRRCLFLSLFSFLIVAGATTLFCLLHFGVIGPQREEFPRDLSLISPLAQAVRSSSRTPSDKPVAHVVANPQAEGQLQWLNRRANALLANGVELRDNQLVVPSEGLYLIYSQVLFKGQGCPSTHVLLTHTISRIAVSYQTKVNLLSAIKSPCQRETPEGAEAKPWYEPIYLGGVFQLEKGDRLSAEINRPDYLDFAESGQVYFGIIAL
Description: BSK_LPS is a cell-based, multiplexed-readout assay that uses umbilical vein endothelium and peripheral blood mononuclear cells, a human vascular primary cell co-culture, with measurements taken at 24 hours after chemical dosing in a 96-well plate.BSK_LPS_TNFa is an assay component measured in the BSK_LPS assay. It measures TNF-a antibody related to regulation of gene expression using ELISA technology.Data from the assay component BSK_LPS_TNFa was analyzed into 1 assay endpoint. This assay endpoint, BSK_LPS_TNFa, was analyzed with bidirectional fitting relative to DMSO as the negative control and baseline of activity. Using a type of binding reporter, gain or loss-of-signal activity can be used to understand changes in the signaling as they relate to the gene TNF. Furthermore, this assay endpoint can be referred to as a primary readout, because this assay has produced multiple assay endpoints where this one serves a signaling function. To generalize the intended target to other relatable targets, this assay endpoint is annotated to the cytokine intended target family, where the subfamily is inflammatory factor.
The levels of cell surface (or secreted, indicated by the prefix "s") biomarker endpoints were measured by ELISA. Overt cytotoxicity to cells in confluent adherent cultures (all systems other than the BT system) was assessed by measuring total protein levels using sulforhodamine B (SRB) staining in parallel cultures at the time of biomarker measurements, indicated as SRB endpoints. For proliferation assays for adherent cell types, individual cell types are cultured at sub-confluence and relative cell numbers quantified by SRB staining at time points optimized for each system (48 h: 3C and CASM3C systems; 72 h: BT and HDF3CGF systems; 96 h: SAg system). SRB was performed by staining cells with 0.1% SRB after fixation with 10% TCA and reading wells at 560 nm.Viability and proliferation of PBMC (T cells) was quantified by Alamar Blue reduction for the SAg and BT systems. For PBMC viability (referred to as PBMC Cytotoxicity within the assay endpoint names), cells were plated (75,000/well in a 96-well plate) and then chemical samples added for 1 h before addition of activators, SEB and TSST-1 (20 ng/mL final concentration each). Cells were incubated for 90 h. Then, Alamar Blue (20 uL/well) (Invitrogen, Cat DAL1100) was added for 6 h, and the plates were read with a fluorescence microplate reader at 546/580 nm (excitation/emission). For PBMC proliferation, cells were plated and activated as above but incubated for only 16 h prior to addition of Alamar Blue. Plates were read after 6 h.
In the case of `COC(=O)CC(=O)OC`, the outcome is reported as “inactive”. For `C=CCCCCCCCCC(=O)O`, the AC50 was 0.74 µM (active). `Cc1ccc(O)cc1` was tested, and the outcome was “inactive”. With `CNS(=O)(=O)c1cc(C(=O)N2CCC(CCN3C4CCC3CC(n3c(C)nc5ccccc53)C4)(c3cccc(F)c3)CC2)c(Cl)cc1F` (stereo not given) the outcome was “inactive”. In the case of `CCCCCCCCCCCCCCCO`, the AC50 is reported as 3.97 µM (active). With `Clc1nc(Cl)c(Cl)c(Cl)c1Cl` the AC50 was 31.7 µM (active). With `C=CC(=C)CCC=C(C)C` the outcome was “inactive”. `COc1ccc2sc(C(=O)Nc3nnn[nH]3)c(OC(C)C)c2c1` was tested, and the AC50 was 28.9 µM (active). `CC(=O)OC[C@H]1O[C@@](COC(C)=O)(O[C@H]2O[C@H](COC(C)=O)[C@@H](OC(C)=O)[C@H](OC(C)=O)[C@H]2OC(C)=O)[C@@H](OC(C)=O)[C@@H]1OC(C)=O` was tested, and the outcome was “inactive”. With `COC(=O)c1ccccc1O` the outcome was “inactive”. For `CCOC(=O)COc1ccc2c(c1)CC(NCC(O)c1cccc(Cl)c1)CC2` (stereo not given), the outcome was “inactive”. In the case of `COc1cccc(-c2ccc(/C=C\CN3CCCCCC3)cc2Cl)c1`, the outcome is reported as “inactive”. With `CC(=O)OCCC(C)C` the outcome was “inactive”. `Cc1[nH]cnc1C[C@H]1CCc2c(C)c3ccccc3n2C1=O` was tested, and the AC50 was 25.7 µM (active). `CC[C@H]1CC[C@H](NCc2cc3c(cc2OC)[C@H]2C[C@H]2C(=O)N3C)[C@H](c2ccccc2)N1` was tested, and the outcome was “inactive”. With `O=c1n(CC2CO2)c(=O)n(CC2CO2)c(=O)n1CC1CO1` (stereo not given) the outcome was “inactive”. With `CCN(C(=O)c1cc(C)cc(OC[C@H](C)Nc2ccncc2)c1)C(C)C` the outcome was “inactive”. For `CCOCCOCCOCCO`, the outcome was “inactive”. For `CCCCC(CC)COC(=O)c1ccc(C(=O)OCC(CC)CCCC)cc1` (stereo not given), the outcome was “inactive”. `O=C(O)CC(O)C(=O)O` (stereo not given) was tested, and the outcome was “inactive”. `Nc1cccc(N)c1` was tested, and the outcome was “inactive”. For `CCOc1cccc(-n2cc(C(=O)N3CCN(c4cc(C(=O)O)c5ccccc5c4)CC3)nc2-c2ccc(C)cc2)c1`, the AC50 was 20.9 µM (active). `CC(C)=CCC/C(C)=C/CO` was tested, and the outcome was “inactive”. `CC(C)=CCCC(C)CCO` (stereo not given) was tested, and the outcome was “inactive”. With `Nc1nc2ncc(CNc3ccc(C(=O)N[C@@H](CCC(=O)O)C(=O)O)cc3)nc2c(=O)[nH]1` the outcome was “inactive”. In the case of `CN(C)c1ccc(Cc2ccc(N(C)C)cc2)cc1`, the outcome is reported as “inactive”. With `Nc1ccc(Nc2ccccc2)cc1` the AC50 was 20 µM (active). With `O=C1CCCCCN1` the outcome was “inactive”. With `Cn1cnc([N+](=O)[O-])c1Sc1ncnc2nc[nH]c12` the AC50 was 19.2 µM (active) and 15.7 µM (active) and the outcome was “inactive”. With `Cc1c(-c2cccnc2)c2ccccc2n1CCCCC(=O)O` the outcome was “inactive”. For `Cc1ccc(S(=O)(=O)O)cc1C`, the outcome was “inactive”. In the case of `O=C(OC[C@H]1O[C@@H](OC(=O)c2cc(O)c(O)c(OC(=O)c3cc(O)c(O)c(O)c3)c2)[C@H](OC(=O)c2cc(O)c(O)c(OC(=O)c3cc(O)c(O)c(O)c3)c2)[C@@H](OC(=O)c2cc(O)c(O)c(OC(=O)c3cc(O)c(O)c(O)c3)c2)[C@@H]1OC(=O)c1cc(O)c(O)c(OC(=O)c2cc(O)c(O)c(O)c2)c1)c1cc(O)c(O)c(OC(=O)c2cc(O)c(O)c(O)c2)c1`, the outcome is reported as “inactive”. With `O=C(NS(=O)(=O)/C=C/c1ccccc1)c1ccc(F)cc1Cl` the outcome was “inactive”. For `CNCc1ccc(NC(=O)c2c[nH]c3c2C(=O)CCC3)cc1`, the outcome was “inactive”. In the case of `O=C(O)c1cccc(Oc2ccccc2)c1`, the outcome is reported as “inactive”. In the case of `O=C1OC(=O)C2C3C=CC(C3)C12` (stereo not given), the outcome is reported as “inactive”. For `O=C(O)CCN(C1(C(=O)NO)CCCC1)S(=O)(=O)c1ccc(Oc2ccc(F)cc2)cc1`, the outcome was “inactive”. With `CCC(C)(C)C(=O)O[C@H]1C[C@@H](C)C=C2C=C[C@H](C)[C@H](CC[C@@H]3C[C@@H](O)CC(=O)O3)[C@H]21` the AC50 was 0.363 µM (active). With `O=C(O)c1cccc(N(Cc2cccnc2)c2ccc(OC(F)F)c(OC(F)F)c2)c1` the AC50 was 1.95 µM (active).
